PubChem BioAssay (NCI)
This is part of a sample that, as a whole, favours compounds with a hit. Of some 79,000 tested, about 15% had one in any assay. Values without a mark were called inactive. Activity calls are given as the source filed them. Rule as the data show it: active = growth inhibition above about 70%; inactive = the rest.

Experiment: NCI Yeast Anticancer Drug Screen. Data for the mec2-1 strain (AID 157)
Conditions: S. cerevisiae mec2-1 strain, at 50.0 µM, hits give high values
Method in brief: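 Growth inhibition is read against vehicle-treated controls after compound exposure of the mec2-1 yeast strain, which is defective in DNA damage repair or cell cycle control.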

Which growth inhibition does the source give for `COC1C=COC2(C)Oc3c(C)c(O)c4c(c3C2=O)/C(=N/C2CCC(O)OC2C)C=C(NC(=O)/C(C)=C\C(=O)C2CC2C(O)C(C)C(O)C(C)C(OC(C)=O)C1C)C4=O` (stereo not drawn) here?
The growth inhibition was 30.6%.

For `S=c1[nH]nc(Nc2ccc(Cl)cc2)s1`, which growth inhibition is on record?
The growth inhibition was 91.8% (active).

Which growth inhibition does the source give for `O=C1CSC(/C=C/c2ccccc2)N1c1ccc(-c2ccc(-n3c(-c4ccccc4)nc4ccccc4c3=O)cc2)cc1` (stereo not drawn) here?
The growth inhibition was 42.5%.

With `O=C1C=CC(=O)N1c1ccc2c(c1)Cc1cc(NC(=O)C(F)(F)F)ccc1-2` as the molecule, how does the growth inhibition read?
Its growth inhibition is 83.5% (active).

Which growth inhibition does the source give for `Brc1ccc(-c2cc3c(cc2C2SCCS2)OCO3)cc1` here?
Its growth inhibition is 22.2%.

Which growth inhibition does the source give for `Oc1ccc2ccccc2c1C(c1ccc(Cl)cc1)c1c(O)ccc2ccccc12` here?
Its growth inhibition is 83.9% (active).

With `C[CH2][Sn]([CH2]C)([O]C(=O)C(OC(C)=O)c1ccccc1)[O]C(=O)C(OC(C)=O)c1ccccc1` (stereo not drawn) as the molecule, how does the growth inhibition read?
The growth inhibition was 35.1%.

With `Cc1ccc2ccc(O)cc2c1` as the molecule, how does the growth inhibition read?
The growth inhibition was 1.85%.

Same assay, conditions: S. cerevisiae mec2-1 strain, at 100.0 µM, hits give high values

For `Cc1cccc2c(C(O)CBr)cc(-c3ccc(Cl)cc3)nc12` (stereo not drawn), which growth inhibition is on record?
The growth inhibition was 51%.

With `CN(C)C[C@H]1CC[C@@H](CN(C)C)C1=O` as the molecule, how does the growth inhibition read?
The growth inhibition was 49%.

For `CC1=C(SCCO)C(=O)c2ccccc2C1=O`, which growth inhibition is on record?
The growth inhibition was 11%.

With `COC(=O)CCNc1c2ccccc2nc2cccc([N+](=O)[O-])c12` as the molecule, how does the growth inhibition read?
The growth inhibition was 98% (active).

With `CC(/C=C/c1ccc2c(c1)OCO2)[N+](=O)[O-]` (stereo not drawn) as the molecule, how does the growth inhibition read?
Its growth inhibition is 99% (active).

For `COC(=O)C1=C(C)NC(C)=C(C(=O)OCCCN2CCC(c3ccccc3)(c3ccccc3)CC2)C1c1cccc([N+](=O)[O-])c1` (stereo not drawn), which growth inhibition is on record?
Its growth inhibition is 92% (active).

With `CCOC(=O)c1cnc2c(C(F)(F)F)cccc2c1N=[N+]=[N-]` as the molecule, how does the growth inhibition read?
Its growth inhibition is 89% (active).

Which growth inhibition does the source give for `O=[N+]([O-])c1cc2no[n+]([O-])c2cc1N1CCCCC1` here?
Its growth inhibition is 97% (active).

For `COC(=O)c1ccc(NCC2=CC(=O)C=CC2=O)cc1O`, which growth inhibition is on record?
The growth inhibition was 89% (active).

With `CCCCCCCCNC(=O)C1=C(C)NC(C)=C(C(=O)NCCCCCCCC)C1` as the molecule, how does the growth inhibition read?
Its growth inhibition is 7%.

With `S=C(Nc1ccc(Cl)c(Cl)c1)SCc1ccc2c(c1)OCO2` as the molecule, how does the growth inhibition read?
Its growth inhibition is 97% (active).

For `O=S(=O)(CCCl)c1ccccc1Cl`, which growth inhibition is on record?
The growth inhibition was 98% (active).

For `Nc1ccccc1CC(O)C(=O)O` (stereo not drawn), which growth inhibition is on record?
The growth inhibition was 90% (active).

For `CN(C)c1ccc(Sc2ccc3nc(N)nc(N)c3c2)cc1`, which growth inhibition is on record?
Its growth inhibition is 55%.

Which growth inhibition does the source give for `CC(C)C1=CCC2C(=C1)CCC1C(C)(C(=O)O)CCCC21C` (stereo not drawn) (tested in a mixture with another compound) here?
The growth inhibition was 94% (active).

For `Cc1ccc(S(=O)(=O)Oc2cc(Cl)c(Cl)cc2Cl)cc1`, which growth inhibition is on record?
Its growth inhibition is -6%.

With `CSC(=S)Nc1cc(C)ccn1` as the molecule, how does the growth inhibition read?
The growth inhibition was 84% (active).

Which growth inhibition does the source give for `CC(C)c1cc(C(C)C)c(O)c(C([O-])[O-])c1.CC(C)c1cc(C(C)C)c(O)c(C([O-])[O-])c1.CC(C)c1cc(C(C)C)c(O)c(C([OH2+])[OH2+])c1.CC(C)c1cc(C(C)C)c(O)c(C([OH2+])[OH2+])c1.[Cu+2].[Cu+2].[OH3+].[OH3+]` here?
The growth inhibition was 76% (active).

Which growth inhibition does the source give for `Cc1cc(I)ccc1N` here?
Its growth inhibition is 92% (active).

For `CC(Br)C(=O)c1ccc2cc(Br)c3ccccc3c2c1` (stereo not drawn), which growth inhibition is on record?
Its growth inhibition is 16%.

Which growth inhibition does the source give for `O=C(Nc1ccccc1)OCCc1ccc(Cl)c(Cl)c1` here?
Its growth inhibition is 47%.

With `O=Cc1cccc2ccc3ccccc3c12` as the molecule, how does the growth inhibition read?
Its growth inhibition is 96% (active).

With `O=[N+]([O-])CC(SCc1ccccc1)c1ccc2c(c1)OCO2` (stereo not drawn) as the molecule, how does the growth inhibition read?
Its growth inhibition is 98% (active).

With `CC1(Cl)CC(O)C2(CC1Br)C1(C)OC1C1OC1(Br)C2(C)C` (stereo not drawn) as the molecule, how does the growth inhibition read?
Its growth inhibition is 98% (active).

With `Cc1cc(O)cc(O)c1N=Nc1ccc([N+](=O)[O-])cc1` as the molecule, how does the growth inhibition read?
The growth inhibition was 63%.

With `CCCCCCCCCCCCCC[N+](C)(CC(=O)[O-])Cc1ccccc1` (stereo not drawn) as the molecule, how does the growth inhibition read?
Its growth inhibition is 99% (active).

For `CC1=NN(c2cccc(Cl)c2)C(=O)C1`, which growth inhibition is on record?
The growth inhibition was 32%.

For `CC(=O)OCc1ccc(O)c(C=O)c1`, which growth inhibition is on record?
The growth inhibition was 35%.

Which growth inhibition does the source give for `Cc1ccc2ccc3cccc4ccc1c2c34` here?
Its growth inhibition is 26%.

For `Cc1nc(-[n+]2nc(-c3ccncc3)nn2-c2ccccc2)sc1C`, which growth inhibition is on record?
The growth inhibition was 39%.

For `C(CCSC1=NCCN1)CSC1=NCCN1` (tested in a mixture with another compound), which growth inhibition is on record?
Its growth inhibition is 99% (active).

For `CCCCCCCCCCC(=O)Cl`, which growth inhibition is on record?
Its growth inhibition is 83% (active).

Which growth inhibition does the source give for `COC1C=COC2(C)Oc3c(C)c(O)c4c(c3C2=O)/C(=N/C2CCC(O)OC2C)C=C(NC(=O)/C(C)=C\C(=O)C2CC2C(O)C(C)C(O)C(C)C(OC(C)=O)C1C)C4=O` (stereo not drawn) here?
Its growth inhibition is 92% (active).

With `S=c1[nH]nc(Nc2ccc(Cl)cc2)s1` as the molecule, how does the growth inhibition read?
Its growth inhibition is 91% (active).

For `O=C1CSC(/C=C/c2ccccc2)N1c1ccc(-c2ccc(-n3c(-c4ccccc4)nc4ccccc4c3=O)cc2)cc1` (stereo not drawn), which growth inhibition is on record?
Its growth inhibition is 67%.

Which growth inhibition does the source give for `O=C1C=CC(=O)N1c1ccc2c(c1)Cc1cc(NC(=O)C(F)(F)F)ccc1-2` here?
The growth inhibition was 77% (active).

For `Brc1ccc(-c2cc3c(cc2C2SCCS2)OCO3)cc1`, which growth inhibition is on record?
Its growth inhibition is -15%.

With `Oc1ccc2ccccc2c1C(c1ccc(Cl)cc1)c1c(O)ccc2ccccc12` as the molecule, how does the growth inhibition read?
The growth inhibition was 84% (active).

For `C[CH2][Sn]([CH2]C)([O]C(=O)C(OC(C)=O)c1ccccc1)[O]C(=O)C(OC(C)=O)c1ccccc1` (stereo not drawn), which growth inhibition is on record?
The growth inhibition was 91% (active).

Which growth inhibition does the source give for `Cc1ccc2ccc(O)cc2c1` here?
The growth inhibition was 50%.
